The list is not random: actives were taken first. Their share in the collection is about 11%.
AmpC no deterg: blocks E. coli AmpC beta-lactamase in detergent-free assay; AmpC nitrocefin hydrolysis, absorbance 480 nm, 0.0001% Triton; P00811; actives 0.52% (n = 330,000); Potency, µM (titrated, usually from 57.1 µM), for inactives: top-dose activity change, negative = inhibition, actives largely listed as inhibitors; AID 485341;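 also: plate controls were no compound for no effect and no enzyme for full effect; nearly all actives have a fitted effect of over 20% in size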
Target sequence (P00811 whole entry, looked up): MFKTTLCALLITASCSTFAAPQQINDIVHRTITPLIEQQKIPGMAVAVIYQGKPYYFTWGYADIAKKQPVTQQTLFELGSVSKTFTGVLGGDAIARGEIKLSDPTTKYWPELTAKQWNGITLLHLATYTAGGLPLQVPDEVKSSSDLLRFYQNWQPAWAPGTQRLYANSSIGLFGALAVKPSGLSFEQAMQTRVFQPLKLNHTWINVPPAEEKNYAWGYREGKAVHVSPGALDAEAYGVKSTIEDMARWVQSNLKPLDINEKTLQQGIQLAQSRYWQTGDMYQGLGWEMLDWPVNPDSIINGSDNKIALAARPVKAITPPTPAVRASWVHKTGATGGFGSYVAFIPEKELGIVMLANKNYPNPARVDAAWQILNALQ
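AmpC (5.3 nM in the dispensed reagent) in 20 mM phosphate pH 7.0 with 0.01% (detergent screen) or 0.0001% Triton X-100 was preincubated with compounds for 15 min at room temperature. Nitrocefin was then added from an 800 uM solution, and hydrolysis was followed at 480 nm.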
AmpC inh detg: AmpC beta-lactamase inhibition with detergent present; P00811; AmpC hydrolysis of nitrocefin, absorbance 480 nm, 0.01% Triton; Potency, µM (highest dose often 114 µM), without a hit: at the top dose activity change, negative = inhibition, hits mostly inhibitors; actives 0.041% (n = 370,000); AID 485294;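 also: 0% = no-compound wells and -100% = no-enzyme wells; nearly all actives have a fitted effect of over 25% in size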
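AmpC (5.3 nM in the dispensed reagent) in 20 mM phosphate pH 7.0 with 0.01% (detergent screen) or 0.0001% Triton X-100 was preincubated with compounds for 15 min at room temperature. Nitrocefin was then added from an 800 uM solution, and hydrolysis was followed at 480 nm.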
Pf growth 48h: P. falciparum growth inhibition at 48 hours (one generation). Potency, µM (titrated, usually from 28.7 µM), inactives show at the top dose activity change, negative = inhibition, most hits filed as inhibitors. P. falciparum luciferase growth in erythrocytes, 48 h. actives 5.9% (n = 310,000)
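Read-out is firefly luciferase luminescence from an integrated reporter in P. falciparum, so falling signal marks reduced parasite growth. Infected erythrocytes were at 2% hematocrit and 0.1% parasitemia (final) in Albumax-supplemented RPMI 1640.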
HCV inhibitor: blocks hepatitis C virus. Huh7.5.1 HCVcc-Cre infection, luciferase reporter, 44 h. Potency, µM (top dose mostly 41.8 µM), for the others: at the highest dose activity change, negative = inhibition, most hits filed as inhibitors. actives 3.4% (n = 340,000). AID 651820
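HCVcc-Cre virus at an moi near 0.5 was added right after compound to cells cultured 4 h from seeding (1,000 cells/well). Luciferase activity was determined 44 h later, 15 min after substrate addition at RT.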
AMA1-RON2 inh: disrupts binding of P. falciparum AMA1 to RON2; AlphaScreen AMA1-biotinylated RON2 peptide binding; Potency, µM (top dose mostly 58.2 µM), for inactives: top-dose activity change, negative = inhibition, most hits filed as inhibitors; actives 0.2% (n = 360,000); AID 720542;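 also: 0% = vehicle wells and -100% = peptide control; nearly all actives have a fitted effect of over 45% in size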
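AMA1 (3D7) with his tag at 25 nM final met compounds first, then biotinylated RON2 peptide at 25 nM; detection used donor plus acceptor beads, 10 µg/mL apiece, read by AlphaScreen after 30 min at room temperature.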
Pf growth 96h: P. falciparum growth inhibition at 96 hours. P. falciparum luciferase reporter growth, 96 h. actives 6.9% (n = 320,000). Potency, µM (top dose mostly 28.7 µM), for inactives: at the top dose activity change, negative = inhibition, hits mostly inhibitors
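P. falciparum expressing integrated firefly luciferase grown in erythrocytes (2% hematocrit, 0.05% parasitemia final) with compounds for 96 hours at 37 C, 5% CO2. Growth inhibition read as loss of luminescence after adding luciferase detection reagent.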
* marks the source's active call; other numbers are inactive results. Calls follow the shape of the dose curve; as a rule, active = well fitted curve in the direction sought with a large enough effect; inconclusive = small, poorly fitted or top-dose-only effect, or another doubt; inactive = no such curve, though single readings can be large; an effect the other way counts as inactive or inconclusive. Unless noted, % is scaled to controls: 0 for no effect and ±100 for the full control effect; potency is read from the fitted curve at half-maximal effect.

Screening COc1cccc(C(C(=O)NC(C)(C)C)N(Cc2ccc(F)cc2)C(=O)CCC(=O)Nc2cc(C)on2)c1OC (centres undefined) returned AmpC no deterg 140%, AmpC inh detg 3%, Pf growth 48h 13µM*, HCV inhibitor -19%, AMA1-RON2 inh 2% and Pf growth 96h inconclusive.
Screening CC/C(=N\Nc1ccc([N+](=O)[O-])cc1[N+](=O)[O-])c1ccc(O)cc1 returned AmpC no deterg -59%, AmpC inh detg -4%, Pf growth 48h -18%, HCV inhibitor inconclusive, AMA1-RON2 inh -23% and Pf growth 96h 40%.
Screening C=CCc1cc(OC)ccc1OCCN1CC(C)OC(C)C1 (centres undefined) returned AmpC no deterg 21%, AmpC inh detg -10%, Pf growth 48h -4%, HCV inhibitor 4%, AMA1-RON2 inh 13µM* and Pf growth 96h 57%.
`Cc1ccc(NC(=O)c2cc3nc(-c4ccc5c(c4)OCO5)cc(C(F)(F)F)n3n2)cc1Cl` gave AmpC inh detg 1%.
Screening CC(c1nccs1)N(C)c1nc2nonc2nc1N(C)C (centres undefined) returned AmpC no deterg -19%, AmpC inh detg 0%, Pf growth 48h 8%, HCV inhibitor 8%, AMA1-RON2 inh 4% and Pf growth 96h 13µM*.
For CC[C@@]12C(=O)N(c3cccc(C)c3)C(=O)N1[C@H](c1ccc(OC)cc1)[C@@H]1C(=O)N(C(C)(C)C)C(=O)[C@@H]12 the results were AmpC no deterg 189%, AmpC inh detg inconclusive, Pf growth 48h inconclusive, HCV inhibitor 27%, AMA1-RON2 inh 1% and Pf growth 96h inconclusive.
For C[C@H](NC(=O)c1nc[nH]c1C(=O)N[C@@H](Cc1ccccc1)C(=O)OC(C)(C)C)c1ccccc1 the results were AmpC no deterg 4%, AmpC inh detg 13%, Pf growth 48h 3.3µM*, HCV inhibitor inconclusive, AMA1-RON2 inh 148% and Pf growth 96h inconclusive.
Screening CCOCCc1nn2c(=O)cc(COC(=O)c3ccccc3OC)nc2s1 returned AmpC inh detg 8%.
For COc1cc(NC(=O)Nc2c[nH]c(=O)[nH]c2=O)cc(OC)c1OC the results were AmpC inh detg 1%.
For COc1ccc(/C=C/C(=O)Nc2cc(C)nn2-c2nc3ccccc3[nH]2)cc1 the results were AmpC no deterg -44%, AmpC inh detg 0%, Pf growth 48h inconclusive, HCV inhibitor inconclusive, AMA1-RON2 inh 32% and Pf growth 96h inconclusive.
For CCC(=O)c1cc(F)c(N2CCN(S(=O)(=O)c3ccc(C)cc3)CC2)cc1C the results were AmpC no deterg 0%, AmpC inh detg inconclusive, Pf growth 48h inconclusive, HCV inhibitor 13µM*, AMA1-RON2 inh -3% and Pf growth 96h 10µM*.
`CCCCS(=O)(=O)c1nc(-c2ccc(Br)cc2)cc(-c2ccccc2)c1C#N` gave AmpC inh detg 12%.
Cc1ccc2c(c1)N(C(=O)CCC(=O)N1CCN(c3cccc(C)c3C)CC1)CCO2 was read as AmpC no deterg 67%, AmpC inh detg 2%, Pf growth 48h inconclusive, HCV inhibitor 10µM*, AMA1-RON2 inh -6% and Pf growth 96h 48%.
For CCC(NC(=S)NC1CCCCC1)c1ccc(C(C)C)cc1 (centres undefined) the results were AmpC no deterg -35%, AmpC inh detg -6%, Pf growth 48h 8.3µM* and Pf growth 96h 3.3µM*.
For COc1ccc(NCc2cc3cc4c(cc3n(CC(=O)Nc3cc(C)ccc3C)c2=O)OCCO4)cc1 the results were AmpC inh detg 16%.

Assay outcomes deposited in PubChem by National Center for Advancing Translational Sciences (NCATS).
